The record followed here is PubChem BioAssay AID624404 (Broad Institute, 2012).

The whole screen tested about 1,800 compounds, of which about 710 (39%) were called active. About 28% were inconclusive and are not listed. The list is a sample of the results. Results with a measured potency or affinity are listed apart. A number with no mark means an inactive call.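 Rule for the calls: active = luciferase signal rise whose fitted curve crosses a set activity limit at or below the top valid tested dose; inconclusive = flat fit with 30 to 70% rise, or poor fit; inactive = signal falling, flat within 30%, or crossing above top dose.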

The assay in a line: luciferase activators in glycosylation-insensitive reporter cells, dose response, counter-screen for N-linked glycosylation inhibitor project, D54 LucT cells, luminescence, cherry pick (AID 624404).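 Note: 0% = median neutral control signal and 100% = twice that signal.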 To be noted: D54 LucT luciferase reporter counterscreen, 24 h; series mostly up to 19.5 µM; activity increase (luciferase signal): at the top concentration. In general terms: The purpose of a counterscreen is to sort out artefacts and off-target activity.
For `O=C(Cn1cnc2c(NCc3ccccc3)ncnc21)NCc1ccccc1`, the “activity increase (luciferase signal)” value is 38.4%.
Under `CC(=O)c1ccc(Nc2c3c(nc4ccccc24)CCCC3)cc1` stands 32.1%; under `COc1ccc(Nc2nc(N3CCCC3)nc3ccccc23)c(OC)c1`, -0.901%.
As for `CCOc1ccccc1C1CC(=O)Nc2cc3c(cc21)OCO3` (stereo not given), the figure is 35.4%; as for `Cc1ccc(C)c(N2CCN(c3cnn(-c4nc5ccccc5s4)c(=O)c3Cl)CC2)c1`, 36.1%; as for `CC(C)(C)c1ccc(C(=O)O/N=C(\N)Cc2cccs2)cc1`, 40.3%.
As for `O=C(CCl)Nc1cn(-c2ccccc2)nc1-c1ccc(F)cc1`, the figure is -69.3%; as for `CC1=CC(C)[C@H](/C=N/n2c(=O)[nH]c3c([nH]c4ccc(Br)cc43)c2=O)C(C)C1` (stereo not given in full), 9.8%; as for `COc1ccc(-c2nn(C)c(=O)c3ccccc23)cc1NS(C)(=O)=O`, 57.1%.
`CC=Cc1cc2c(c(=O)o1)C(=O)C(O)C(C)O2` (stereo not given): the “activity increase (luciferase signal)” value was 40.1%.
Under `Cc1noc(C)c1COc1ccc(C(=O)NNC(=O)c2ccccc2F)cc1` stands 70.6%.
For the compound `Cc1ccc(OCCOC(=O)c2c(-c3ccccc3)noc2C)cc1`, the “activity increase (luciferase signal)” value was 13.6%.
Under `N#CCC(CNc1ncc(C(F)(F)F)cc1Cl)OC(=O)c1ccc(Cl)cc1Cl` (stereo not given) stands 13.4%; under `C/C(=N/NC(=O)c1cccs1)c1ccc(NC(=O)COc2ccc(Cl)cc2Cl)cc1`, 13.5%.
`CCOc1ccc(Br)cc1C1=NN(C(C)=O)C(c2ccc([N+](=O)[O-])s2)O1` (stereo not given): the “activity increase (luciferase signal)” value was 30%.
As for `O=C(Nc1cccc(F)c1)c1cc(S(=O)(=O)N2CCOCC2)ccc1N1CCCC1`, the figure is 5.41%.
Under `COc1ccc(S(=O)(=O)Nc2cc3c(cc2C(C)=O)OCO3)cc1` stands 40.6%; under `CN(C)S(=O)(=O)c1ccc(N2CCCC2)c(C(=O)Nc2cccc(F)c2)c1`, 17.2%; under `CN(C)S(=O)(=O)c1ccc(N2CCCC2)c(C(=O)Nc2ccccc2)c1`, 4.45%.
Under `CC1=C(n2ccnc2)CCC1=O` stands 20.5%; under `O=C1CC(c2ccccc2F)c2cc3c(cc2N1)CCC3` (stereo not given), 32.1%.
Turning to `CC(C)(C)c1nnc2sc(SCC(=O)c3ccc4c(c3)OCCO4)nn2c1=O`, the “activity increase (luciferase signal)” value was -0.962%.
For the compound `CN(C)CCc1cc2c(c3c1ccc1ccccc13)OCO2`, the “activity increase (luciferase signal)” value was -9.59%.
Under `COc1ccccc1C1CC(=O)Nc2cc3c(cc21)OCCO3` (stereo not given) stands 7.01%; under `COC(=O)c1sc(N)c(C(=O)OC)c1COC(=O)c1c(C)noc1C`, 41.7%; under `Cc1[nH]c2ccc(C(=O)OC(C)C(=O)NCc3ccccc3)cc2c1C` (stereo not given), 20.7%.
As for `COc1cccc(-c2nc(N3CCN(C)CC3)c3ccccc3n2)c1O`, the figure is 30.5%; as for `O=C(CNc1cccc2ccccc12)N/N=C/C(Br)=C/c1ccccc1`, 33.3%; as for `O=C(N/N=C/C(Br)=C/c1ccccc1)c1cc(-c2ccco2)[nH]n1`, 31.3%.
Consider `Cc1nc2c3cc(F)ccc3n(Cc3ccc(F)cc3)c2s1`, for which the “activity increase (luciferase signal)” value is 23.6%.
As for `CCCn1nc(C(=O)N2CC(=O)Nc3ccccc32)c2ccccc2c1=O`, the figure is 30.2%; as for `CCOc1ccc2nc(NCCNC(=O)Nc3cccc(C)c3)c(C#N)cc2c1`, 12.9%.
Under `COc1ccc2nc(SCC(=O)NC3CCCC3)c(C)cc2c1` stands 34.9%.
As for `OCCNc1c2ccccc2nc2ccccc12`, the figure is -24%.
Consider `Cc1cc(/C=C2\Sc3ccccc3N2C)cc(C)[n+]1CC1CCCO1` (stereo not given), for which the “activity increase (luciferase signal)” value was -30.6%.
For `CC[C@H](C)[C@H](NC(=O)c1ccc(Cl)cc1)C(=O)OCC(=O)c1ccc2c(c1)NC(=O)CO2`, the “activity increase (luciferase signal)” value is -25.4%.
As for `O=C(/C=C/c1cccnc1)c1ccc(F)c(F)c1`, the figure is 12.5%.
As for `COc1ccc(C(=O)C=Cc2ccc(OCc3ccccc3)c(OC)c2)cc1OC`, the figure is 45.9%; as for `CC(C)CC(NC(=O)c1ccc(Cl)cc1)C(=O)OCC(=O)c1ccc2c(c1)NC(=O)CO2` (stereo not given), 19.6%.
Turning to `CNc1ccc(Br)cc(C(=O)/C=C/c2ccc(Cl)cc2Cl)c1=O`, the “activity increase (luciferase signal)” value was 11.2%.
As for `C=CCn1cccc(/C=C/C(=O)c2ccc(C(C)(C)C)cc2)c1=S`, the “activity increase (luciferase signal)” value is -49.2%.
As for `Cc1ccc(-c2nn(-c3ccccc3)cc2NC(=O)CCl)cc1`, the figure is -50%.
Under `Cc1ccc(C(=O)CSc2nn3c(=O)c(C(C)(C)C)nnc3s2)cc1` stands 23.5%; under `Nc1ccc(-c2cc(NC=O)c3ncc(-c4cccc(C(F)(F)F)c4)n3c2)cn1`, 7.33%; under `CN(C)C(=O)c1cccc(-c2cnc3c(NC=O)cc(-c4ccccc4Cl)cn23)c1`, 51.8%.
With `COc1ccc(F)cc1-c1cc(NC(C)=O)c2ncc(-c3cc(OC)c(OC)c(OC)c3)n2c1`, the “activity increase (luciferase signal)” value is -10.8%.
Under `COc1ccccc1-c1cc(NC=O)c2ncc(-c3cccc(C(C)=O)c3)n2c1` stands -15.7%; under `CCOc1cc(S(=O)(=O)NCc2ccc(OC)cc2)c(OCC)cc1-n1cnnn1`, 29%; under `Oc1ccc(N=Nc2ccccc2)o1`, 15.2%.
As for `O=C(Nc1cccc(C(F)(F)F)c1)c1sc(Cl)nc1C(F)(F)F`, the figure is -21.3%.
